The full list was thinned out, with hits kept by preference.
NOMO-1 viab = STK33 inhibitor candidate reducing NOMO-1 cell viability; AID 2330; actives 7.5% (n = 37,000); inhibition, % (no concentration beside the values); NOMO-1 AML viability, CellTiter-Glo luminescence, 72 h; in the data active = inhibition above about 80%; inconclusive = no clear call, values can overlap the other calls
STK33 kin inh = human STK33 kinase inhibition. inhibition, % at 12.5 µM. ADP-Glo luminescence, MBP substrate. actives 0.44% (n = 27,000). Q9BYT3. AID 2322; in the data active = inhibition above about 20%; inconclusive = no clear call, values can overlap the other calls
Target sequence (Q9BYT3 whole entry, looked up): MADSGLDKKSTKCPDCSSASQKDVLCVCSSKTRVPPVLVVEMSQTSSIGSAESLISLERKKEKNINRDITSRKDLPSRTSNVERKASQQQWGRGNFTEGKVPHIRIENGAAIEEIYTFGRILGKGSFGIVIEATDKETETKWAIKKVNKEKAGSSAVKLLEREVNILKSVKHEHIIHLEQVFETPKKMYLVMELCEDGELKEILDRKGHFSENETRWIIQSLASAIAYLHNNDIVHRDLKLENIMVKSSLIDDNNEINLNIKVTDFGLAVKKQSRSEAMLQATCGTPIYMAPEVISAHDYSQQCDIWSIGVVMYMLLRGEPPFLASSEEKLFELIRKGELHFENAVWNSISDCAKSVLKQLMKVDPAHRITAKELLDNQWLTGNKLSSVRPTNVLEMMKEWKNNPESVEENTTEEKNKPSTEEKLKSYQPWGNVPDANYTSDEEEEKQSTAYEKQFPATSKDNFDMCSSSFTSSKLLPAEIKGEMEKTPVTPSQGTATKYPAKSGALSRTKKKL
PD-1 reversal = activators reversing PD-1 mediated T-cell inhibition; 29,000 tested, under 10 active; primary human CD4 T cells, PD-L1 beads, CellTiter-Glo 96 h; activation, % (test concentration not listed); call rule not given here;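 note: 0% = median vehicle wells and 100% = positive control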
The depositor's hits bear a star.

For Cc1nc([N+](=O)[O-])c(Sc2nc3ncc(Cl)cc3[nH]2)n1Cc1ccccc1 the results were NOMO-1 viab 62, STK33 kin inh -2 and PD-1 reversal -13.
For C[C@@H]1CN([C@@H](C)CO)C(=O)c2cc(NC(=O)Nc3ccc(C(F)(F)F)cc3)ccc2O[C@H]1CN(C)Cc1ccc(C(F)(F)F)cc1 the results were NOMO-1 viab 117*, STK33 kin inh 5 and PD-1 reversal -12.
Screening Cc1ccc2c(C)c(C(=O)Nc3ccc(S(=O)(=O)Nc4ncccn4)cc3)oc2c1 returned NOMO-1 viab 34 and STK33 kin inh 2.
For C[C@@H]1CN([C@H](C)CO)C(=O)Cc2cc(N(C)C)ccc2O[C@@H]1CN(C)Cc1ccc(Oc2ccccc2)cc1 the results were NOMO-1 viab 118*, STK33 kin inh -1 and PD-1 reversal -3.
C[C@H](CO)N1C[C@H](C)[C@@H](CN(C)S(=O)(=O)c2ccc(F)cc2)Oc2c(NC(=O)Nc3ccc(F)cc3)cccc2C1=O was read as NOMO-1 viab 29 and PD-1 reversal 0.
For C[C@@H]1CN([C@H](C)CO)C(=O)c2cccc(NC(=O)Nc3ccc4c(c3)OCO4)c2O[C@H]1CN(C)Cc1ccc(Oc2ccccc2)cc1 the results were NOMO-1 viab 20.
`Cc1cc(C)cc(OCC(=O)Nc2cc(-c3nc4cc(Cl)ccc4o3)ccc2C)c1` gave NOMO-1 viab 41 and STK33 kin inh -1.
For CCOC(=O)C1=NNCC1C(=O)OCC (stereo not given) the results were NOMO-1 viab 96* and PD-1 reversal 1.
Screening C[C@@H]1CN([C@H](C)CO)C(=O)Cc2cc(NC(=O)Nc3ccc(F)cc3)ccc2O[C@@H]1CN(C)CC1CCCCC1 returned NOMO-1 viab 100*, STK33 kin inh -3 and PD-1 reversal 1.
For C[C@H](CO)N1C[C@H](C)[C@H](CN(C)Cc2ccc(C(=O)Nc3ccccc3N)cc2)Oc2ccc(NC(=O)Cc3ccccc3)cc2CC1=O the results were NOMO-1 viab 128* and PD-1 reversal -4.
Screening C[C@H]1CN([C@@H](C)CO)C(=O)c2cc(NC(=O)c3ccncc3)ccc2O[C@@H]1CN(C)Cc1ccc(C(=O)Nc2ccccc2N)cc1 returned NOMO-1 viab -3 and PD-1 reversal 0.
Screening Cc1ccsc1C1C(C(=O)c2ccco2)C(=O)C(=O)N1Cc1ccco1 (stereo not given) returned NOMO-1 viab 28, STK33 kin inh 1 and PD-1 reversal 3.
For C[C@H](CO)N1C[C@H](C)[C@H](CN(C)Cc2ccc3c(c2)OCO3)Oc2ccc(NC(=O)Nc3ccc4c(c3)OCO4)cc2CC1=O the results were NOMO-1 viab 40.
`Cc1cc(NC(=O)C2C(=O)c3ccccc3S(=O)(=O)N2C)no1` (stereo not given) gave NOMO-1 viab -3 and STK33 kin inh -8.
C[C@@H]1CCCCO[C@@H](CN(C)C(=O)Nc2ccc(C(F)(F)F)cc2)[C@@H](C)CN([C@H](C)CO)C(=O)c2cc(NS(=O)(=O)c3ccccc3)ccc2O1 was read as NOMO-1 viab 73 and STK33 kin inh -3.
For O=C(Nc1ccccc1)c1ccc(S(=O)(=O)c2cccc(S(=O)(=O)N3CCOCC3)c2)cc1 the results were NOMO-1 viab 12, STK33 kin inh 4 and PD-1 reversal 3.
`COc1ccc(NC(=O)Nc2ccc3c(c2)C(=O)N([C@@H](C)CO)C[C@H](C)[C@@H](CN(C)Cc2ccc(Cl)c(Cl)c2)O3)cc1` gave NOMO-1 viab 31 and PD-1 reversal 0.
Screening Cc1c(C)c(C)c(C(=O)c2ccccc2C(=O)NCc2cccnc2)c(C)c1C returned NOMO-1 viab 38 and PD-1 reversal 0.
`CC(C)Cn1c(SCC(=O)Nc2ccc(F)cc2F)nc2ccccc2c1=O` gave NOMO-1 viab 26, STK33 kin inh -3 and PD-1 reversal -1.
For C[C@@H]1CN([C@H](C)CO)C(=O)Cc2cc(NC(=O)Nc3ccccc3)ccc2O[C@@H]1CN(C)CC1CCCCC1 the results were NOMO-1 viab 104*, STK33 kin inh 0 and PD-1 reversal 1.
`Cc1nn(CC(=O)Nc2sc3c(c2C#N)CCCC3)c(C)c1[N+](=O)[O-]` gave NOMO-1 viab -1 and STK33 kin inh -3.
O=C(CS(=O)(=O)c1ccc2ccccc2c1)c1cc2ccccc2oc1=O was read as NOMO-1 viab 23, STK33 kin inh 12 and PD-1 reversal 0.
NCCNS(=O)(=O)c1cccc2c(Cl)cccc12 was read as NOMO-1 viab 31, STK33 kin inh 5 and PD-1 reversal 3.
Cc1sc2c(c1C)CN(C(C)(C)C)CN2C(=O)c1ccccc1 was read as NOMO-1 viab 20 and PD-1 reversal 0.
C[C@@H]1CN([C@@H](C)CO)C(=O)c2cc(NC(=O)Nc3ccc(F)cc3)ccc2O[C@@H]1CN(C)C(=O)Nc1ccc(C(F)(F)F)cc1 was read as NOMO-1 viab 105* and PD-1 reversal -2.
COc1ccccc1N(CC(=O)O)S(=O)(=O)c1ccccc1 was read as NOMO-1 viab -3 and STK33 kin inh 0.
Screening COc1ccc(CN(C)C[C@@H]2Oc3ccc(NC(=O)CCCCCC(=O)Nc4ccccc4N)cc3CC(=O)N([C@H](C)CO)C[C@@H]2C)cc1 returned NOMO-1 viab 124* and PD-1 reversal -2.
For Nc1cccc(-c2nnc(SCC(=O)Nc3cccc(Cl)c3)n2-c2ccccc2)c1 the results were NOMO-1 viab 32, STK33 kin inh 8 and PD-1 reversal -1.
Screening O=C(CCN1C(=O)c2cccc3cccc(c23)C1=O)N1CCN(c2ncccn2)CC1 returned NOMO-1 viab 8, STK33 kin inh -3 and PD-1 reversal 4.
Screening C[C@H]1CN([C@@H](C)CO)C(=O)c2cccc(NC(=O)c3ccc(-c4nccs4)cc3)c2O[C@H]1CN(C)Cc1ccc(Oc2ccccc2)cc1 returned NOMO-1 viab 64 and PD-1 reversal -2.
`C[C@@H]1CN([C@H](C)CO)C(=O)c2cccc(NC(=O)c3ccncc3)c2O[C@H]1CN(C)Cc1ccc(C(=O)Nc2ccccc2N)cc1` gave NOMO-1 viab 35 and PD-1 reversal 0.
COc1ccc(S(=O)(=O)Nc2ccc3c(c2)CC(=O)N([C@@H](C)CO)C[C@H](C)[C@@H](CN(C)Cc2ccc(C(F)(F)F)cc2)O3)cc1 was read as NOMO-1 viab 113*, STK33 kin inh 7 and PD-1 reversal 0.
For C[C@H](CO)N1C[C@H](C)[C@H](CN(C)Cc2ccc(Oc3ccccc3)cc2)Oc2ccc(NC(=O)Nc3ccc(C(F)(F)F)cc3)cc2C1=O the results were NOMO-1 viab 114*, STK33 kin inh 2 and PD-1 reversal -12.
CN(C)/C=N/c1c(C#N)cnn1-c1ncnc2sc3c(c12)CCC3 was read as NOMO-1 viab 9 and PD-1 reversal 0.
For COc1ccc(S(=O)(=O)N(C)C[C@@H]2Oc3c(NC(=O)Nc4ccc(C(F)(F)F)cc4)cccc3C(=O)N([C@@H](C)CO)C[C@@H]2C)cc1 the results were NOMO-1 viab 93* and PD-1 reversal -1.
COc1ccc(NC(=O)Nc2cccc3c2O[C@@H](CN(C)Cc2ccc(C(=O)O)cc2)[C@@H](C)CN([C@H](C)CO)C3=O)cc1 was read as NOMO-1 viab 18 and PD-1 reversal 2.
Cc1ccc(S(=O)(=O)Nc2ccc3c(c2)CC(=O)N([C@@H](C)CO)C[C@@H](C)[C@@H](CN(C)Cc2ccc(C(F)(F)F)cc2)O3)cc1 was read as NOMO-1 viab 84*, STK33 kin inh 7 and PD-1 reversal -1.
`C[C@@H]1CN([C@@H](C)CO)C(=O)c2cccc(N(C)C)c2O[C@H]1CN(C)Cc1ccc(C(=O)Nc2ccccc2N)cc1` gave NOMO-1 viab 90* and PD-1 reversal -2.
`C/C=C(/C)C(=O)O[C@H]1CC(C)(C)C[C@H]2C3=CCC4[C@@]5(C)CC[C@H](O[C@@H]6O[C@H](C(=O)O)[C@@H](O[C@@H]7O[C@H](CO)[C@H](O)[C@H](O)[C@H]7O[C@@H]7O[C@H](CO)[C@@H](O)[C@H](O)[C@H]7O)[C@H](O)[C@H]6O[C@@H]6O[C@@H](C)[C@H](O)[C@@H](O)[C@H]6O)C(C)(C)C5CC[C@@]4(C)[C@]3(C)C[C@@H](O)[C@@]12CO` (stereo not given in full) gave NOMO-1 viab 119*, STK33 kin inh -9 and PD-1 reversal -15.
CC(C)(c1ccccc1)c1cc(CN2CCOCC2)c(O)c(CN2CCOCC2)c1 was read as NOMO-1 viab 32 and PD-1 reversal -2.
C[C@H](CO)N1C[C@H](C)[C@@H](CN(C)S(=O)(=O)c2ccccc2)Oc2c(NC(=O)CCCCCC(=O)Nc3ccccc3N)cccc2C1=O was read as NOMO-1 viab 43 and PD-1 reversal 0.
Screening COC(=O)c1c(NC(=O)Cn2ccc([N+](=O)[O-])n2)sc2c1CCCC2 returned NOMO-1 viab 28, STK33 kin inh -1 and PD-1 reversal -2.
For CC(C)(C)C(=O)Nc1ccc2c(c1)C(=O)C(=O)c1ccccc1-2 the results were NOMO-1 viab 98*, STK33 kin inh -2 and PD-1 reversal -58.

Screening data: PubChem, Broad Institute
